# Reference: PubChem BioAssay (Tox21)
# “And” between values parts separate entries of the source, which are not always exact repeats. Identical values can stand only once. Inconclusive results are not listed. Entries that show only a call come without a potency. Where a structure was tested more than once in an assay, its records may differ in their call. The source made the active and inactive calls. Unless noted, calls follow the shape of the dose curve; as a rule, active = well fitted curve in the direction sought with a large enough effect in the repeat runs; inconclusive = weak or mixed curves; inactive = no such curve, though single readings can be large; an effect the other way counts as inactive or inconclusive.
# Tests used:
# [1] = qHTS assay to identify small molecule antagonists of the retinoic acid receptor (RAR) signaling pathway (AID 1159552; also: nearly all actives have a fitted effect of over 50% in size; also: potency is read from the fitted curve at half-maximal effect)
# How it was run: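 Retinol signaling pathway inhibitors screened in C3RL4 RARE-luciferase reporter cells seeded overnight at 37 C, then compounds added with 1 uM (final) retinol as pathway substrate. After 6 hr at 37 C, luciferase luminescence read after 30 min at room temperature.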
# [2] = qHTS assay to identify small molecule agonists of the retinoic acid receptor (RAR) signaling pathway (AID 1159553); also: potency is read from the fitted curve at half-maximal effect
# How it was run: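 Reporter readout comes from luciferase under RARE control in C3RL4 cells; compound exposure lasts 6 hr at 37 C in 5% CO2, and luminescence is recorded following a 30 min room-temperature incubation with reagent.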
# [3] = qHTS assay to identify small molecule antagonists of the estrogen related receptor (ERR) signaling pathway from Tox21 library - cell viability counter screen (AID 1224834); also: nearly all actives have a fitted effect of over 30% in size; also: potency is read from the fitted curve at half-maximal effect
# How it was run: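 After 17.5 h of compound exposure at 37 C, ERR cells are incubated with CellTiter-Fluor for 30 min and fluorescence intensity serves as the viability measure.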
# [4] = molecular target: Luciferin 4-monooxygenase (Photinus pyralis) (UniProt P08659); experiment: qHTS assay to identify small molecule inhibitors of firefly luciferase (AID 1224835); also: nearly all actives have a fitted effect of over 25% in size; also: potency is read from the fitted curve at half-maximal effect
# How it was run: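 Biochemical qHTS: compounds run as interplate titrations against purified firefly enzyme, with D-luciferin and ATP each at its KM concentration. Light output recorded by CCD imaging.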
# [5] = qHTS assay to identify small molecule agonists of the constitutive androstane receptor (CAR) signaling pathway - cell viability counter screen (AID 1224836); also: nearly all actives have a fitted effect of over 45% in size; also: potency is read from the fitted curve at half-maximal effect
# How it was run: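 HepG2 cells stably carrying hCAR and a CYP2B6-2.2kb reporter; 15-concentration compounds plus PK11195 (final 0.75 uM), 23 hr at 37 C/5% CO2. Viability read by CellTiter-Fluor fluorescence.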
# [6] = qHTS assay to identify small molecule antagonists of the constitutive androstane receptor (CAR) signaling pathway - cell viability counter screen (AID 1224837); also: nearly all actives have a fitted effect of over 45% in size; also: potency is read from the fitted curve at half-maximal effect
# How it was run: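 Counter screen run in HepG2-CYP2B6-hCAR cells: 4 hr settle, compound titration (15 concentrations) with 50 nM CITCO, 23 hr at 37 C/5% CO2, CellTiter-Fluor fluorescence.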
# [7] = molecular target: Nuclear receptor subfamily 1 group I member 3 (Homo sapiens) (UniProt Q14994); experiment: qHTS assay to identify small molecule antagonists of the constitutive androstane receptor (CAR) signaling pathway (AID 1224838);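 also: HepG2 cells stably expressing hCAR with CYP2B6 luciferase reporter stimulated by CITCO; nearly all actives have a fitted effect of over 40% in size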; also: potency is read from the fitted curve at half-maximal effect
# How it was run: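 Cell line: HepG2 double-stable for hCAR and CYP2B6-2.2kb reporter. Agonist: CITCO, 50 nM final. Compounds: 15 concentrations, 24 h, 37 C. Detection: ONE-Glo luminescence.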
# [8] = molecular target: Nuclear receptor subfamily 1 group I member 3 (Homo sapiens) (UniProt Q14994); experiment: qHTS assay to identify small molecule agonists of the constitutive androstane receptor (CAR) signaling pathway (AID 1224839); also: nearly all actives have a fitted effect of over 15% in size; also: potency is read from the fitted curve at half-maximal effect;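 as to activation: HepG2 cells stably carrying human CAR and a CYP2B6 luciferase reporter; series mostly up to about 92 µM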
# How it was run: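 HepG2 cells stably co-transfected with hCAR and a CYP2B6-2.2kb luciferase reporter; compounds at 15 concentrations with 0.75 uM PK11195 present. After 24 hr at 37 C, luciferase read by ONE-Glo luminescence.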
# [9] = qHTS assay to identify small molecule antagonists of the estrogen related receptor signaling pathway with the pleiotropic PPARgamma coactivator (PGC) from Tox21 10K library - cell viability counter screen (AID 1224840; active = well fitted cell-killing curve with a large enough effect in the repeat runs, not every such curve was filed as active; also: nearly all actives have a fitted effect of over 40% in size; also: potency is read from the fitted curve at half-maximal effect)
# How it was run: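 Following seeding of 2,000 PGC/ERR cells/well and 6 hours' incubation, test compounds were delivered in DMSO. The plates then sat 17.5 hours at 37 C before a fluorogenic live-cell protease reagent (CellTiter-Fluor) was read after 30 min.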
# [10] = qHTS assay to identify small molecule antagonists of the estrogen related receptor signaling pathway with the pleiotropic PPARgamma coactivator (PGC) from Tox21 10K library (AID 1224841; call rule not given here; also: actives are mostly falling curves and most rising ones were filed inactive; nearly all actives have a fitted effect of over 50% in size; also: potency is read from the fitted curve at half-maximal effect)
# How it was run: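 qHTS antagonist format: PGC/ERR cells, 2k/well, compound in DMSO by pin transfer after 6 h attachment, 18 h treatment at 37 C, One-Glo luminescence read at 30 min.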
# [11] = molecular target: Thyrotropin receptor (Homo sapiens) (UniProt P16473); experiment: qHTS assay to identify small molecule agonists of the thyroid stimulating hormone receptor (TSHR) signaling pathway (AID 1224843; calls by dose curve; also: nearly all actives have a fitted effect of over 45% in size; also: potency is read from the fitted curve at half-maximal effect)
# How it was run: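 Steps: seed 800 TSHR-HEK293 cells per well; add test compound and hold 30 min at ambient temperature; dispense cAMP-d2 then anti-cAMP cryptate; incubate 1 h at ambient; measure fluorescence intensity.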
# [12] = qHTS assay to identify small molecule agonists of the hypoxia (HIF-1) signaling pathway - cell viability counter screen (AID 1224844; calls by dose curve; also: nearly all actives have a fitted effect of over 50% in size; also: potency is read from the fitted curve at half-maximal effect)
# How it was run: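 Cells (HRE-bla ME-180, 2,000 per well) sat 5 hrs at 37C, got compound for 17 hrs, were read for CCF4-AM FRET, and were finally lysed with CellTiter-Glo for a 30 min room-temperature luminescence read.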
# [13] = qHTS assay to identify small molecule agonists of the estrogen related receptor signaling pathway with the pleiotropic PPARgamma coactivator (PGC) from Tox21 10K library (AID 1224842); also: nearly all actives have a fitted effect of over 15% in size
# How it was run: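 PGC/ERR reporter cell line, 2,000 cells per well, incubated 6 h at 37 C before 23 nL compound in DMSO was added. After 18 h at 37 C, One-Glo luminescence read following 30 min at room temperature.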
# [14] = qHTS assay to identify small molecule antagonists of the estrogen related receptor (ERR) signaling pathway - cell viability counter screen (AID 1224818); also: potency is read from the fitted curve at half-maximal effect
# How it was run: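 After a 6 h pre-incubation, ERR cells were dosed by pin tool with compounds, positive/negative controls or DMSO alone. Following 17.5 h at 37 C and 30 min with CellTiter-Fluor, fluorescence was recorded.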
# [15] = qHTS assay to identify small molecule antagonists of the estrogen related receptor (ERR) signaling pathway (AID 1224819; also: potency is read from the fitted curve at half-maximal effect; nearly all actives have a fitted effect of over 50% in size)
# How it was run: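 Luminescence readout (One-Glo, 30 min, RT) of ERR cell line after 18 h compound exposure at 37 C; cells seeded 2,000/well, pre-incubated 6 h, compounds pinned from DMSO stocks.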
# [16] = qHTS assay to identify small molecule agonists of the estrogen related receptor (ERR) signaling pathway (AID 1224820)
# How it was run: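 ERR reporter cells (NTP line) plated 2,000/well, incubated 6 h at 37 C/5% CO2, then pinned with compounds in DMSO and held 18 h at 37 C. One-Glo added; luminescence read after 30 min at room temperature.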
# [17] = qHTS assay to identify small molecule agonists of the estrogen related receptor signaling pathway with the pleiotropic PPARgamma coactivator (PGC) (AID 1224823)
# How it was run: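 PGC/ERR reporter cells were seeded, rested 6 h at 37 C/5% CO2, then exposed to compounds in DMSO by pin transfer for 18 h at 37 C. Luciferase activity was read as luminescence after One-Glo reagent and 30 min at room temperature.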
# [18] = qHTS assay to identify small molecule agonists of H2AX (AID 1224845; active = well fitted activation curve with a large enough effect in the signal ratio in the repeat runs, not every such curve was filed as active; the % refers to the signal ratio)
# How it was run: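 Wild-type CHO-K1 cells, plated overnight, exposed 3hr at 37C to 15 concentrations (0.76% DMSO final). Lysed, then HTRF anti-pH2AX (S139) cryptate and anti-H2AX-d2 antibodies, 24 hr room temperature; 665/620 nm emission read.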
# [19] = system: estrogen-related receptor alpha (ERRalpha) with PGC-1alpha coactivator, human; experiment: qHTS assay to identify small molecule antagonists of the estrogen related receptor signaling pathway with the pleiotropic PPARgamma coactivator (PGC) (AID 1224821; calls by dose curve)
# How it was run: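 Cells engineered for PGC/ERR signalling (line from NTP) were plated 6 h at 37 C/5% CO2, then exposed to DMSO-dissolved compound for 18 h at 37 C. Luciferase activity was read by One-Glo luminescence after 30 min at room temperature.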
# [20] = qHTS assay to identify small molecule antagonists of the estrogen related receptor signaling pathway with the pleiotropic PPARgamma coactivator (PGC) cell viability counter screen (AID 1224822; also: potency is read from the fitted curve at half-maximal effect)
# How it was run: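 PGC/ERR cells were plated at 2,000 per well and allowed 6 h to settle before compound addition. Following 17.5 h at 37 C, CellTiter-Fluor reagent was added and fluorescence was read 30 min later.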
# Chain of Nuclear receptor subfamily 1 group I member 3 (Homo sapiens) (Q14994 whole entry, looked up): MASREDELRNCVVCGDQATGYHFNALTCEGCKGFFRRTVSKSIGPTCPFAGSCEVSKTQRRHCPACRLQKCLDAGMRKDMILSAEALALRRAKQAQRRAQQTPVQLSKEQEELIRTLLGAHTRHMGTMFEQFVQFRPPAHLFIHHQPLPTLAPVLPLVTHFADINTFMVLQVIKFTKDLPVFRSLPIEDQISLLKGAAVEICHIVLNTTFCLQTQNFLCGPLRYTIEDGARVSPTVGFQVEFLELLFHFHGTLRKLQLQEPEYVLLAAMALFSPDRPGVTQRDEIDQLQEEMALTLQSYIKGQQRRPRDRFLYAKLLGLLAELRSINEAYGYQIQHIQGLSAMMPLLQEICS
# Chain of Thyrotropin receptor (Homo sapiens) (P16473 whole entry, looked up): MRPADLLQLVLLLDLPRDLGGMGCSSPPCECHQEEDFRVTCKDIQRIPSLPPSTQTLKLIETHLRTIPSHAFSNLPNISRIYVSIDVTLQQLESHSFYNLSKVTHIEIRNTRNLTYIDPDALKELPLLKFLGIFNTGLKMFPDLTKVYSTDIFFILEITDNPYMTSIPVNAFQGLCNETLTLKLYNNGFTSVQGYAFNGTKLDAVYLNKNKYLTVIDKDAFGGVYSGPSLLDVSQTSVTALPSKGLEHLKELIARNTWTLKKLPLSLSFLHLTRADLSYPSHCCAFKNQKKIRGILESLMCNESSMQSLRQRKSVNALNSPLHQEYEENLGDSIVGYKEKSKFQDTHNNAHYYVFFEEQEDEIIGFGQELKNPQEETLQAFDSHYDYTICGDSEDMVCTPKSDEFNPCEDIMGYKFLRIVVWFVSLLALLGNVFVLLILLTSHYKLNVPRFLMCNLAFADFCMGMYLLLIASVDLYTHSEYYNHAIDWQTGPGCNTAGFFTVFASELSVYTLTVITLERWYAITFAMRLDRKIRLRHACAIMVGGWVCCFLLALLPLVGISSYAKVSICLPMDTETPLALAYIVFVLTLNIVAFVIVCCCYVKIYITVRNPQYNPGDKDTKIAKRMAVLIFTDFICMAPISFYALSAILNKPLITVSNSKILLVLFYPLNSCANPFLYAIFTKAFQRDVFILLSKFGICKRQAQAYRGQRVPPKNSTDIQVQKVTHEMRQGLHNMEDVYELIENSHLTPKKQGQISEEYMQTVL
# Chain of Luciferin 4-monooxygenase (Photinus pyralis) (P08659 whole entry, looked up): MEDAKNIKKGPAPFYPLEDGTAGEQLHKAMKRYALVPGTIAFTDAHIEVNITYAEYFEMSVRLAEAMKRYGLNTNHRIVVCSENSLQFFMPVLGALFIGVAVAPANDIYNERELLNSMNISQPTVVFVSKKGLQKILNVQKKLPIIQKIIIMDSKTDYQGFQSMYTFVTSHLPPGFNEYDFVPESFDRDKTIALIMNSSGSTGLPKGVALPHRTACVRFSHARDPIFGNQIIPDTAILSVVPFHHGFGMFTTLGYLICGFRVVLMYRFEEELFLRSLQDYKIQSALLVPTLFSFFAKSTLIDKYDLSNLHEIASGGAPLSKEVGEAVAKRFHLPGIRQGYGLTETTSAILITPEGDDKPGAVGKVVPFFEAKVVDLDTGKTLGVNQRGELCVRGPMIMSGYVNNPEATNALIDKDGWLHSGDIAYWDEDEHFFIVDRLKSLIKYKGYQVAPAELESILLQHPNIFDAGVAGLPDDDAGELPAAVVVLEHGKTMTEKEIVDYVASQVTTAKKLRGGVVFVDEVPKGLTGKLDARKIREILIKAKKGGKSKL
SMILES,Potency [1],Potency [2],Potency [3],Potency [4],Potency [5],Potency [6],Potency [7],Potency [8],Potency [9],Potency [10],Potency [11],Potency [12],Potency [13],Potency [14],Potency [15],outcome [16],outcome [17],Potency [18],outcome [19],Potency [20]
Cc1ccc2ccc3cccc4ccc1c2c34,inactive,inactive,inactive,35.5 µM (active),inactive,inactive,inactive,30.6 µM (active),inactive,inactive,inactive,inactive,,,,,,,,
CCN(CC)c1ccc(N)cc1,inactive,3.15 µM (active),28.1 µM (active),41 µM (active),31.5 µM (active),28.1 µM (active),62.8 µM (active),,25 µM (active),,,inactive,inactive,,,,,,,
SCCCCCCCCS,inactive,inactive,inactive,inactive,inactive,inactive,inactive,inactive,inactive,,inactive,inactive,,,,,,,,
Cc1cc2c(C(C)C)c(O)c(O)c(C=O)c2c(O)c1-c1c(C)cc2c(C(C)C)c(O)c(O)c(C=O)c2c1O,inactive,inactive,13.3 µM (active),inactive,,,,inactive,26.6 µM (active),,inactive,,inactive,10.2 µM (active),2.76 µM (active),inactive,inactive,,,
C(=C/c1ccccc1)/c1ccccc1,inactive,inactive,inactive,inactive,inactive,inactive,inactive,inactive,inactive,,inactive,inactive,inactive,,,,,inactive,,
COc1cc(C(=O)NS(=O)(=O)c2ccccc2C)ccc1Cc1cn(C)c2ccc(NC(=O)OC3CCCC3)cc12,inactive,inactive,inactive,27.5 µM (active),inactive,inactive,inactive,,inactive,inactive,inactive,,inactive,,,,,inactive,,
O=C(O)CC(=O)O,inactive,inactive,inactive,inactive,inactive,inactive,inactive,,inactive,,inactive,inactive,,,,,,inactive,,
CC1=C(/C=C/C(C)=C/C=C/C(C)=C/C(=O)Nc2ccc(O)cc2)C(C)(C)CCC1,inactive and 29.8 µM (active),4.98 µM (active) and 2.66 µM (active),28 µM (active) and 23.7 µM (active),inactive,23.7 µM (active),29.8 µM (active),,inactive,28 µM (active) and 13.3 µM (active),6.27 µM (active),22.2 µM (active) and 11.9 µM (active),22.4 µM (active) and 19 µM (active),inactive,,,inactive,inactive,,inactive,13.9 µM (active)
C[C@@H]1CC[C@H]2C(C)(C)[C@H]3C[C@@]12CC[C@@]3(C)O,inactive,inactive,inactive,inactive,inactive,inactive,inactive,,inactive,54.4 µM (active),54.4 µM (active),inactive,inactive,,,,,inactive,,
Cc1ccc(N)cc1O,inactive,12.2 µM (active),,,inactive,inactive,inactive,27.3 µM (active),inactive,,,inactive,,inactive,,,,,,inactive
CC(COC(=O)c1ccccc1)OC(=O)c1ccccc1 (stereo not given),inactive,inactive,inactive,inactive,inactive,inactive,inactive,inactive,inactive,inactive,inactive,inactive,inactive,,,,,inactive,,
CCC1(c2cnc[nH]2)Cc2ccccc2C1,inactive,inactive,inactive,inactive,inactive,inactive,inactive,,inactive,,,,,,,,,inactive,,
CCOC(=O)N1CCC(=C2c3ccc(Cl)cc3CCc3cccnc32)CC1,inactive,inactive,24.3 µM (active) and 29.8 µM (active),inactive,inactive,,inactive,,30.6 µM (active),,,54.9 µM (active) and inactive,,inactive,,inactive,,,,inactive
CC(C)c1ccc(O)c(C(C)C)c1,inactive,inactive,inactive,inactive,inactive,inactive,inactive,,inactive,inactive,inactive,,inactive,,,,,inactive,,
Cc1cn[nH]c1,inactive,inactive,inactive,inactive,inactive,inactive,,,inactive,,inactive,inactive,,inactive,,,,inactive,,inactive
C/C=C/C(=O)Oc1c(CCCCCC(C)C)cc([N+](=O)[O-])cc1[N+](=O)[O-],17.2 µM (active),inactive,24.3 µM (active),inactive,19.3 µM (active),21.7 µM (active),30.6 µM (active),inactive,27.3 µM (active),,inactive,17.4 µM (active),inactive,,,,,,,
